# Calls of active or inactive are those of the source.
# Tests used:
# [1] = system: PRMT1 (protein arginine N-methyltransferase 1); assay: small molecules binding arginine methyltransferase PRMT1 – biochemical, small-molecule microarray, 635 nm fluorescence, primary screen (AID 1088); conditions: higher = more signal;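 also: binding of Prmt1 protein to compounds spotted on small-molecule microarray slides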
# [2] = growth effects on S. cerevisiae YJM789 – YJM789 clinical isolate, OD600, 24 h, basal, primary screen (AID 1089); conditions: higher = more signal, called active from +8 up or from −8 down;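 also: growth of clinical yeast isolate S. cerevisiae YJM 789 seeded 1000 cells per well; test concentration not given here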
# [3] = S. pombe growth modifiers, basal conditions – strain 972, OD600, 24 h, no modulator, primary screen (AID 1090);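 also: basal condition with compound alone and no growth modifier present; test concentration not given here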; conditions: S. pombe 972 growth, higher = more signal, called active from +8 up or from −8 down
# [4] = budding yeast growth modifiers under rapamycin – strain BY4716, OD600, 96 h, primary screen (AID 1091); also: test concentration not given here; conditions: S. cerevisiae BY4716 + rapamycin, higher = more signal, called active from +8 up or from −8 down
# [5] = molecular target: Torsin-1A-interacting protein 2 (Homo sapiens) (UniProt Q8NFQ8); assay: small molecules binding lysate-expressed LULL1 – cell lysate, human LULL1 lysate, 635/667 nm fluorescence, primary screen (AID 1092); conditions: small-molecule microarray, hLULL1 lysate binding, 635 nm fluorescence; higher = more signal;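 also: probe is lysate of COS7 cells overexpressing human LULL1; score merges per-feature 667 nm fluorescence with signal-to-noise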
# [6] = optical density change of DRC41 E. coli – strain DRC41, OD650, 24 h, E. coli filamentation project, primary screen (AID 1093);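 also: MC1000 strain lacking acrAB efflux and sulA so SOS filamentation is blocked; test concentration not given here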; conditions: E. coli DRC41 growth, higher = more signal, called active from +8 up or from −8 down
# [7] = probe aLefty2 binding to arrayed compounds – biochemical, biotinylated probe, 635/667 nm fluorescence, primary screen (AID 1094); conditions: small-molecule microarray, higher = more signal;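 also: score merges spot fluorescence near 667 nm with spot signal-to-noise ratio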
# [8] = system: Noggin (protein binding on small-molecule microarray); assay: small molecules binding Noggin protein – biochemical, 635/667 nm fluorescence, primary screen (AID 1095); conditions: 635 nm fluorescence, higher = more signal;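 also: score merges 667 nm feature fluorescence with signal to noise over triplicate slides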
# [9] = molecular target: Neurogenic locus notch homolog protein 3 (Homo sapiens) (UniProt Q9UM47); assay: small molecules binding NOTCH3 protein – biochemical, 635/667 nm fluorescence, primary screen (AID 1096); conditions: small-molecule microarray, 635 nm fluorescence, higher = more signal
# [10] = probe aEGFR binding to arrayed compounds – biochemical, biotinylated probe, 635/667 nm fluorescence, primary screen (AID 1097); conditions: small-molecule microarray, higher = more signal;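 also: probe is a biotinylated anti-EGFR antibody binding compounds printed on slides; score combines fluorescence near 667 nm and signal to noise of each spot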
# Torsin-1A-interacting protein 2 (Homo sapiens), sequence (Q8NFQ8 whole entry, looked up): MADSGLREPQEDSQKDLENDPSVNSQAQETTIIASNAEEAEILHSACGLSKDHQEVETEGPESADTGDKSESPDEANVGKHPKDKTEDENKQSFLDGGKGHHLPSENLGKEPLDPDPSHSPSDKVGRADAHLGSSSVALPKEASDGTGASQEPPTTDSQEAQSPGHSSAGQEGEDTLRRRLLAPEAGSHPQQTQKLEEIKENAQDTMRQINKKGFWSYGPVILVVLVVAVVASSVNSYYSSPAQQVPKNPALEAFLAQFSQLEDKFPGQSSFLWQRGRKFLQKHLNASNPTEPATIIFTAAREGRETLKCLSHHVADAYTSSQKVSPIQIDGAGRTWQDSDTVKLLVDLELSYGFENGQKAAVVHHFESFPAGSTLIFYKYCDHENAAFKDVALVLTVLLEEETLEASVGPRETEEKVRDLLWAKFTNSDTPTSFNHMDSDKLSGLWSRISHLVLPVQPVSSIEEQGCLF
# Neurogenic locus notch homolog protein 3 (Homo sapiens), sequence (Q9UM47 whole entry, looked up): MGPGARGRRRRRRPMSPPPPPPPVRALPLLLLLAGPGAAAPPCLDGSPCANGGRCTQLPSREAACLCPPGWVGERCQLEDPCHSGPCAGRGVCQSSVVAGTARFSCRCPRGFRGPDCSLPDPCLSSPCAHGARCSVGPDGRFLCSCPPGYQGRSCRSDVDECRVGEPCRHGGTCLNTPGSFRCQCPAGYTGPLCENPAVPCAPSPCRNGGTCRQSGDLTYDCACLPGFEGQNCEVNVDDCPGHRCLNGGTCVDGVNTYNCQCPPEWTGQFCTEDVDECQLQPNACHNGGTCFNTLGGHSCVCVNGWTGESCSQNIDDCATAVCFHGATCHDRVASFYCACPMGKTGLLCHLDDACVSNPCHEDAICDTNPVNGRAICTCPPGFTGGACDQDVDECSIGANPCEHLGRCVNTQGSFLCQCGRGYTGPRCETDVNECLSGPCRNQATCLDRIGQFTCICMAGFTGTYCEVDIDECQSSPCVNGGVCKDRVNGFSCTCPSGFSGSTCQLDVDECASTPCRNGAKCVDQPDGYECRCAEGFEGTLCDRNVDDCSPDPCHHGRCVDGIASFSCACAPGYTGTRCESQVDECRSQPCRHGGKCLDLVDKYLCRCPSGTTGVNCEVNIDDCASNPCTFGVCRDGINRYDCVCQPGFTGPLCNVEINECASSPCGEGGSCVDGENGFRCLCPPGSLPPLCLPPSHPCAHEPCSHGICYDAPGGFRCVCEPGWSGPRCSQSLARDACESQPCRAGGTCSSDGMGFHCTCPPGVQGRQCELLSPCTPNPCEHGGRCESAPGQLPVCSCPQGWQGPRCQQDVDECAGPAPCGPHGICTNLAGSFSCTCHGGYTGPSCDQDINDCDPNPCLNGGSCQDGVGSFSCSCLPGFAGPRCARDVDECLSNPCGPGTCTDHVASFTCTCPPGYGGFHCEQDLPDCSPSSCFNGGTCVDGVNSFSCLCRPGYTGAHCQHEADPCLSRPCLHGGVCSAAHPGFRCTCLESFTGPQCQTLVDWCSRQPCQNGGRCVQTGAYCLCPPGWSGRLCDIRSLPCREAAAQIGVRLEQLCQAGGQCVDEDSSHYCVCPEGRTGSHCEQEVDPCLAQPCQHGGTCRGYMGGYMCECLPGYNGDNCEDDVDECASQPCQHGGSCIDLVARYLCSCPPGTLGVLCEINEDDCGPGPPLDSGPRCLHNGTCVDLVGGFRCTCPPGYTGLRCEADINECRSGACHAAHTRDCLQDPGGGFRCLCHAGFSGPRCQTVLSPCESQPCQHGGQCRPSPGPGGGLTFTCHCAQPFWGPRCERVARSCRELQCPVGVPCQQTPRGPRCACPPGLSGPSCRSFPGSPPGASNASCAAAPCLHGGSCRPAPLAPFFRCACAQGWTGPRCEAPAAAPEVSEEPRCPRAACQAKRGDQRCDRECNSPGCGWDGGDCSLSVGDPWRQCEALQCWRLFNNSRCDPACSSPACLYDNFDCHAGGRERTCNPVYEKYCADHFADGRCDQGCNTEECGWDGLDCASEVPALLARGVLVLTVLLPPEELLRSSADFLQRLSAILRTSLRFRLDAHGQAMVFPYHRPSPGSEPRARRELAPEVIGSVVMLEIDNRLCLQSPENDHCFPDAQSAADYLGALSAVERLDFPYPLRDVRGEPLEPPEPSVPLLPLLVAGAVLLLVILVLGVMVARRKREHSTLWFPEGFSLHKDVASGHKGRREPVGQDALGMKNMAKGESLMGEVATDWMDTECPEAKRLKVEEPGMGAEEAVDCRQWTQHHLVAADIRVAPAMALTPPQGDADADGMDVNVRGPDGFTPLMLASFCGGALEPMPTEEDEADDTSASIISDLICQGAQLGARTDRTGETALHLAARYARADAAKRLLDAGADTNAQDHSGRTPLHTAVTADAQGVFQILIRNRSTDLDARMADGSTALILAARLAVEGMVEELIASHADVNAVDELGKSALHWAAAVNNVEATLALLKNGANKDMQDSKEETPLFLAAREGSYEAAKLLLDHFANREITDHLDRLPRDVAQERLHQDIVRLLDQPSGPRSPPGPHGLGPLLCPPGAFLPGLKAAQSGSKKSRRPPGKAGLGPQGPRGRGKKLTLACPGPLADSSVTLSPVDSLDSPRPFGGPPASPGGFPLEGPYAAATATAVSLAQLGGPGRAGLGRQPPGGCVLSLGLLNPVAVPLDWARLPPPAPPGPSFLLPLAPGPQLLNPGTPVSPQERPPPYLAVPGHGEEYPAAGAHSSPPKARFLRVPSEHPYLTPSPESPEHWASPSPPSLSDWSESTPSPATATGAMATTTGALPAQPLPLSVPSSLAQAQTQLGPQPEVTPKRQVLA
Structure (SMILES),composite z-score [1],z-score [2],z-score [3],z-score [4],composite z-score [5],z-score [6],composite z-score [7],composite z-score [8],composite z-score [9],composite z-score [10]
NC(=O)[C@H]1[C@@H]2C(=O)O[C@@H](c3ccccc3)[C@@H](c3ccccc3)N2[C@@H](c2ccc(O)cc2)[C@]12C(=O)Nc1ccc(C#CCCO)cc12,-0.484,-0.178 (inactive),-0.196 (inactive),-0.503 (inactive),0.497,0.0528 (inactive),-0.05,-1.02,-0.714,-0.112
CCOC(=O)C[C@H]1[C@H](OC(=O)c2ccccc2-c2ccccc2)[C@@H](NC(=O)c2ccc(-c3ccccc3)cc2)c2cc(OCCCO)ccc2N1C(=O)Cc1ccc(OC)cc1,0.362,-0.39 (inactive),-0.826 (inactive),0.27 (inactive),0.775,-0.857 (inactive),-0.0435,0.19,0.266,0.0651
CCCC=C(CCC)[C@@H](NC(=O)c1ccc(C(F)(F)F)cc1)c1ccccc1,0.626,0.562 (inactive),-0.502 (inactive),1.62 (inactive),2.03,-0.773 (inactive),-0.0038,-0.0491,0.417,-0.0565
C=CCNC(=O)[C@H]1[C@@H]2C(=O)O[C@@H](c3ccccc3)[C@@H](c3ccccc3)N2[C@@H](c2ccccc2OCCO)[C@]12C(=O)N(C(=O)OCCOC)c1ccc(C#CCC(C(=O)OC)C(=O)OC)cc12,1.55,0.759 (inactive),-1.68 (inactive),5.51 (inactive),2.97,3.27 (inactive),0.0757,1.15,1.03,0.0343
CCOC(=O)C[C@H]1[C@H](OC(=O)c2cc3ccccc3oc2=O)[C@@H](NC(=O)C2CCCCC2)c2cc(OCCCO)ccc2N1C(=O)c1ccc2ccccc2n1,1.06,0.152 (inactive),0.802 (inactive),1.29 (inactive),1.17,-0.865 (inactive),-0.124,0.87,1.02,-0.154
COCCOC(=O)N1C(=O)[C@@]2(c3cc(C#CCCO)ccc31)[C@H](c1ccc(O)cc1)N1[C@H](c3ccccc3)[C@H](c3ccccc3)OC(=O)[C@H]1[C@@H]2C(=O)Nc1nc2ccccc2s1,1.55,-0.123 (inactive),-0.239 (inactive),0.691 (inactive),2.84,1.74 (inactive),-0.0283,1.39,1.09,0.0082
C=CCNC(=O)[C@H]1[C@@H]2C(=O)O[C@@H](c3ccccc3)[C@@H](c3ccccc3)N2[C@@H](c2ccccc2OCCO)[C@]12C(=O)N(C(=O)OCCOC)c1ccc(C#CCNC(N)=O)cc12,1.55,0.602 (inactive),-0.26 (inactive),3.16 (inactive),2.39,2.35 (inactive),-0.108,0.878,1.15,-0.0389
O=C1C2C=CC(C(O)c3ccccc3)N(n3cnnc3)C2C(=O)N1Cc1ccccc1 (stereo not given),0.345,-1.3 (inactive),0.264 (inactive),-0.881 (inactive),1.28,-0.734 (inactive),0.116,-0.0596,-0.163,-0.0112
O=C1O[C@@H](c2ccccc2)[C@@H](c2ccccc2)N2[C@@H](c3ccc(O)cc3)[C@]3(C(=O)Nc4ccc(C#CC5(O)CCCCCC5)cc43)[C@@H](C(=O)Nc3nc4ccccc4s3)[C@H]12,1.54,0.775 (inactive),-0.399 (inactive),1.06 (inactive),2.56,2.03 (inactive),0.718,1.26,1.07,0.267
COCCOC(=O)N1C(=O)[C@@]2(c3cc(C#CCC(C(=O)OC)C(=O)OC)ccc31)[C@H](C(=O)N1CCN(c3ncccn3)CC1)[C@H]1C(=O)O[C@H](c3ccccc3)[C@H](c3ccccc3)N1[C@@H]2c1ccc(O)cc1,1.54,-0.256 (inactive),-1.38 (inactive),0.921 (inactive),2.23,3.19 (inactive),-0.0288,0.414,1.17,-0.0675
COCCOC(=O)N1C(=O)[C@@]2(c3ccccc31)[C@H](C(=O)N1CCc3cc(OC)c(OC)cc3C1)[C@H]1C(=O)O[C@H](c3ccccc3)[C@H](c3ccccc3)N1[C@@H]2c1ccccc1OCCO,1.48,0.384 (inactive),-0.0822 (inactive),5.51 (inactive),2.14,2.8 (inactive),0.0261,1.03,1.07,-0.0717
C=CCC(OC(C)=O)[C@@H]1[C@@H](N(Cc2cccc3ccccc23)C(=O)c2ccc(C)cc2)c2cc(OCCCO)ccc2N1C(=O)c1ccc(-c2ccccc2)cc1 (stereo not given in full),0.578,-2.24 (inactive),0.167 (inactive),-0.347 (inactive),0.298,1.29 (inactive),-0.11,0.314,0.387,-0.0967
COc1ccc(CCN2C(=O)[C@@]3(c4ccc([N+](=O)[O-])cc4)CC(=O)N(CC45CC6CC(CC(C6)C4)C5)[C@@H]3c3ccc(CO)cc32)cc1,1.55,0.0722 (inactive),-0.3 (inactive),-1.6 (inactive),2.09,-0.463 (inactive),0.141,-0.223,0.294,-0.109
COc1cc2c(cc1OC)CN(C(=O)[C@H]1[C@@H]3C(=O)O[C@@H](c4ccccc4)[C@@H](c4ccccc4)N3[C@@H](c3ccccc3OCCO)[C@]13C(=O)Nc1ccc(C#CC4(O)CCCCCC4)cc13)CC2,1.55,1.71 (inactive),0.519 (inactive),4.28 (inactive),2.83,2.54 (inactive),0.0028,1.19,1.11,0.0965
CN(C)c1ccc(C(O)C2C=CC3C(=O)NC(=O)C3N2Nc2ccc(Cl)cc2Cl)cc1 (stereo not given),0.546,-0.298 (inactive),-1.06 (inactive),0.789 (inactive),2.58,-0.617 (inactive),0.31,-0.163,0.809,-0.125
N#Cc1ccc(NN2C(C(O)c3ccc(I)cc3)C=CC3C(=O)N(c4ccccc4)C(=O)C32)cc1 (stereo not given),1.16,0.647 (inactive),2.19 (inactive),3.88 (inactive),3.47,-1.38 (inactive),0.247,-0.0788,1.07,0.0601
COCCOC(=O)N1C(=O)[C@@]2(c3cc(C#CCNC(N)=O)ccc31)[C@H](C(=O)N1CCCCCCC1)[C@H]1C(=O)O[C@H](c3ccccc3)[C@H](c3ccccc3)N1[C@@H]2c1ccccc1OCCO,1.2,1.42 (inactive),-0.922 (inactive),3.58 (inactive),2.05,-0.698 (inactive),0.957,0.601,1.04,0.295
CC(=O)NCCCC[C@@H]1NC(=O)[C@@H]2C[C@H](C(=O)NCCCCCNC(=O)CS)[C@H](c3ccc(O)cc3)N2C1=O,0.483,-2.05 (inactive),-1.83 (inactive),-1.55 (inactive),-0.0471,2.99 (inactive),-0.149,1.11,0.108,-0.212
NC(=O)NCC#Cc1ccc2c(c1)[C@]1(C(=O)N2)[C@H](C(N)=O)[C@H]2C(=O)O[C@H](c3ccccc3)[C@H](c3ccccc3)N2[C@@H]1c1ccccc1OCCO,1.22,0.592 (inactive),0.742 (inactive),0.804 (inactive),1.04,-0.829 (inactive),0.129,0.546,1.11,-0.151
CC(C)=C1C(=O)C(c2ccccc2)=C2CN3C(=O)N(CCc4ccccc4)C(=O)[C@]3(Cc3ccccc3)[C@H]21,-0.632,0.637 (inactive),0.927 (inactive),0.867 (inactive),1.15,-0.901 (inactive),0.213,-0.974,-0.546,-0.138
Cc1ccc(S[C@]2(C(=O)NCCN3CCOCC3)CC(=O)N(C3Cc4ccccc4C3)[C@@H]2c2ccc(CO)cc2I)cc1,1.01,-2.08 (inactive),-5.05 (inactive),0.401 (inactive),1.96,1.75 (inactive),0.366,-1.62,-0.484,-0.204
CO[C@H]1COC(=O)[C@H](C)NC(=O)CC=C[C@@H](C)[C@H](NS(=O)(=O)c2ccc(C)cc2)COC(=O)[C@@H](OCc2ccccc2)C=C[C@@H]1C,0.229,1.22 (inactive),0.129 (inactive),2.1 (inactive),-0.569,0.176 (inactive),-0.316,0.801,-0.439,-0.168
Cc1ccc(S(=O)(=O)N[C@H]2COC(=O)CC=C[C@H](C)COC(=O)N[C@@H](C)C(=O)CC=C[C@@H]2C)cc1,0.67,-0.11 (inactive),-0.784 (inactive),0.978 (inactive),-0.866,0.12 (inactive),-0.215,1.18,0.354,0.0486
CCCC=C(CCC)[C@@H](NS(=O)(=O)c1ccc(-c2ccccc2)cc1)c1ccc(C(=O)OC)cc1,0.266,0.282 (inactive),-1.51 (inactive),0.284 (inactive),1.76,-1.9 (inactive),-0.119,-0.666,-0.616,-0.059
COc1cccc([C@H]2N[C@H](C(=O)O)CC[C@@H]2C)c1,-0.158,-0.535 (inactive),-0.823 (inactive),0.48 (inactive),0.0605,0.395 (inactive),-0.23,0.002,0.202,-0.139
C[N+](C)(C)CCCCNC(=O)[C@H]1C[C@H]2C(=O)NCC(=O)N2[C@H]1c1cccc(OCCO)c1,1.54,-0.138 (inactive),0.0073 (inactive),-1.66 (inactive),0.57,-0.271 (inactive),-0.0463,1.91,1.05,0.0717
O=C1O[C@H](c2ccccc2)[C@H](c2ccccc2)N2[C@H]1[C@@H](C(=O)NC[C@H](O)c1ccccc1)[C@]1(C(=O)Nc3ccc(C#CC4(O)CCCCCC4)cc31)[C@H]2c1ccc(OCCO)cc1,1.32,1.93 (inactive),-0.538 (inactive),4.16 (inactive),2.72,3.35 (inactive),0.159,0.423,0.868,0.0301

# From PubChem BioAssay
